Measurements reported in PubChem BioAssay (NCATS).
Records with an inconclusive call do not appear. Entries that show only a call come without a potency. Values without a mark were called inactive. Active and inactive are the calls of the source. The call rests on the fitted dose curve; in most records, active means well fitted inhibition curve with a large enough effect; inconclusive means small, poorly fitted or top-dose-only effect; inactive means no such curve, though single readings can be large or run the other way.

Assays:
[1] = tested on: Zika virus NS2B-NS3 protease (unlinked complex); assay: Primary screen GU Rhodamine qHTS for Zika virus inhibitors: Unlinked NS2B-NS3 protease assay (AID 1347159); further: nearly all actives have a fitted effect of over 60% in size; further: potency means the concentration at half of the fitted maximal effect
Summary of the method: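 Percent inhibition came from the 15-min rise in Rhodamine110 fluorescence (1.5 microM substrate, ~15% conversion), normalized to no-inhibitor and no-enzyme wells and Hill-fitted. Unlinked protease, 25 nM, pH 8.0 Tris buffer; compounds up to 114 microM, 15-min preincubation.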

[2] = tested on: Zika virus NS2B-NS3 protease (linked construct); assay: Primary screen NINDS Rhodamine qHTS for Zika virus inhibitors (AID 1347160); further: nearly all actives have a fitted effect of over 55% in size
Summary of the method: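 Rhodamine110-peptide cleavage (1.5 µM substrate) by 25 nM linked NS2B-NS3 enzyme at pH 8.0 (Tris, Tween 20), after 15 min RT preincubation with compounds; 15-min fluorescence change normalized to controls and Hill-fitted.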

Structure (SMILES): O=C(NCc1ccccc1-c1ccccc1C(=O)NCCc1ccccn1)OCc1ccccc1
- Potency [1]: inactive
- Potency [2]: inactive

Structure (SMILES): COc1cc2ncnc(Nc3ccc(O)c(Br)c3)c2cc1OC
- Potency [1]: inactive
- Potency [2]: inactive

Structure (SMILES): CC(C)n1c(=O)c(C(=O)NC2CC3CCC(C2)N3C[C@@H](O)CN(C)S(C)(=O)=O)cc2ccccc21 (stereo partly specified)
- Potency [1]: inactive
- Potency [2]: inactive

Structure (SMILES): COC(C)(C)CCn1nc(Nc2c(C)cccc2C)c2cnc(Nc3ccc(OCCN4CCCC4)c(F)c3)nc21
- Potency [1]: inactive
- Potency [2]: inactive

Structure (SMILES): COc1cc(O)c2c(c1)C1OC1C[C@H](O)[C@H](O)C(=O)/C=C\C[C@H](C)OC2=O (stereo partly specified)
- Potency [1]: inactive
- Potency [2]: inactive

Structure (SMILES): CC(C)Oc1ccc(-c2cnc3c(-c4ccnc5ccccc45)cnn3c2)cc1
- Potency [1]: inactive
- Potency [2]: inactive

Structure (SMILES): CCc1cnc(N2CCC(c3nc(COc4ccc(-n5cnnn5)cc4)cs3)CC2)nc1
- Potency [1]: inactive
- Potency [2]: inactive

Structure (SMILES): O=C(Nc1ccc2[nH]c(=O)oc2c1)C(=O)N1CCC(Cc2ccc(F)cc2)CC1
- Potency [1]: inactive
- Potency [2]: inactive

Structure (SMILES): CCNC(=O)N1CCCN(c2ccc(C(=O)NCCc3ccc(Cl)cc3Cl)cc2NC(=O)c2cccc(Cl)c2)CC1
- Potency [1]: inactive
- Potency [2]: inactive

Structure (SMILES): C[C@H](Nc1ncnc2nc[nH]c12)c1cc2cccc(Cl)c2c(=O)n1-c1ccccc1
- Potency [1]: inactive
- Potency [2]: inactive

Structure (SMILES): O=C(Nc1ccc(CN2CCOCC2)cc1)c1ccc(-c2cccc(Cl)c2)o1
- Potency [1]: inactive
- Potency [2]: inactive

Structure (SMILES): CCNC(=O)c1noc(-c2cc(Cl)c(O)cc2O)c1-c1ccc(OC)cc1
- Potency [1]: inactive
- Potency [2]: inactive

Structure (SMILES): C=C(C(=O)O[C@H]1C/C(C)=C/CC/C(CO)=C/[C@H]2OC(=O)C(=C)[C@H]12)C(O)CO (stereo partly specified)
- Potency [1]: inactive
- Potency [2]: inactive

Structure (SMILES): C=CCCN1CCC2(CC1)CN(C(=O)c1c(F)cccc1F)c1ccc(Cl)cc12
- Potency [1]: inactive
- Potency [2]: inactive

Structure (SMILES): CC(=O)OC(C)(C)/C=C/C(=O)C(C)(O)C1C(O)CC2(C)C3CC=C(C(C)(C)C(=O)O)C(CC(=O)O)C3(C)C(=O)CC12C (stereo unspecified)
- Potency [1]: inactive
- Potency [2]: inactive

Structure (SMILES): C=C1CC(=O)C2OC2(C)CC2OC(=O)C(=C)C2C(O)C1OC(=O)/C(C)=C\C (stereo unspecified)
- Potency [1]: inactive
- Potency [2]: inactive

Structure (SMILES): C=C(COC(=O)C(O)C(O)CN)C12OC1C1(C)C(=CC2=O)C(O)C(O)CC1C (stereo unspecified)
- Potency [1]: inactive
- Potency [2]: inactive

Structure (SMILES): Cc1cc(NC(=O)c2cccc(NC(=O)/C=C/CN(C)C)c2)ccc1Nc1nccc(-c2cccnc2)n1
- Potency [1]: inactive
- Potency [2]: inactive

Structure (SMILES): CCCCOC(=O)NS(=O)(=O)c1sc(CC(C)C)cc1-c1ccc(Cn2ccnc2)cc1
- Potency [1]: 31.6 µM (active)
- Potency [2]: inactive

Structure (SMILES): O=C(Cc1c(F)cccc1F)Nc1cc(OCc2ccc(Cl)cc2)ccn1
- Potency [1]: inactive
- Potency [2]: inactive

Structure (SMILES): O=C(N[C@H]1CCC[C@H](CO)C1)C1CCN(c2nc3cc(Cl)c(-c4ccc(Cl)cc4)cc3o2)CC1
- Potency [1]: inactive
- Potency [2]: inactive

Structure (SMILES): COC(=O)c1sccc1S(=O)(=O)Nc1ccc(Nc2ccccc2)cc1OC
- Potency [1]: inactive
- Potency [2]: inactive

Structure (SMILES): CCOC(=O)N1c2ccc(C(F)(F)F)cc2C(N(Cc2cc(C(F)(F)F)cc(C(F)(F)F)c2)C(=O)OC)CC1CC (stereo unspecified)
- Potency [1]: inactive
- Potency [2]: inactive

Structure (SMILES): CCCC1(CCC)CCC2(CCN(CCCN(CC)CC)C2)CC1
- Potency [1]: inactive
- Potency [2]: inactive

Structure (SMILES): CCOc1cn(-c2ccc(F)cc2C)nc1C(=O)Nc1ccc(Oc2ccnc3cc(OC)c(OC)cc23)c(F)c1
- Potency [1]: inactive
- Potency [2]: inactive

Structure (SMILES): O=C(COc1ccc(C(=O)c2ccccc2)cc1)NC1CCN(Cc2ccccc2)CC1
- Potency [1]: inactive
- Potency [2]: inactive

Structure (SMILES): C[C@@H](N[C@H]1CCCC[C@@H]1NC(=O)c1ccc(Cl)cc1)c1cccc2ccccc12
- Potency [1]: inactive
- Potency [2]: inactive

Structure (SMILES): CCCOc1ccc(CCc2nc3cc(-c4c(C)noc4C)ccc3n2CCN2CCOCC2)cc1
- Potency [1]: inactive
- Potency [2]: inactive

Structure (SMILES): COc1ccc(-c2ccc3c(N4CCOCC4C)nc(N4CCOCC4C)nc3n2)cc1CO (stereo unspecified)
- Potency [1]: inactive
- Potency [2]: inactive

Structure (SMILES): O=C1Nc2ccccc2-c2nc3ccccc3c(=O)n2-c2c(O)cccc21
- Potency [1]: inactive
- Potency [2]: inactive

Structure (SMILES): COc1cc(C(=O)NCC2(N(C)C)CCCC2)cc(OC)c1OCc1ccccc1
- Potency [1]: inactive
- Potency [2]: inactive

Structure (SMILES): CC(C)(O)c1ccn2c(-c3ccc(F)c(-c4ccc(F)cc4C#N)c3)cnc2c1F
- Potency [1]: inactive
- Potency [2]: inactive

Structure (SMILES): CC(=O)O[C@@H]1CC[C@@]2(C)[C@H](CC[C@@H]3[C@@H]2C[C@H](OC(C)=O)[C@]2(C)[C@@H](C(C)=O)CC[C@@H]32)C1
- Potency [1]: inactive
- Potency [2]: inactive
